# Screening data deposited in PubChem by National Center for Advancing Translational Sciences (NCATS).
# VP16 counter: Gal4-VP16 reporter inhibition counter-screen. Drosophila S2 Gal4-VP16 UAS-luciferase, luminescence, 20 h. Potency, µM (series often up to 53.6 µM), inactives show at the top dose activity, negative = inhibition, usual class: inhibitors. 3.5% of 310,000 active;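 note: Gal4-VP16 expression switched on by copper sulfate through the metallothionein promoter; % is set by controls: 0 for no effect and ±100 for the full control effect; nearly all actives have a fitted effect of over 50% in size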
# KB-V1 MDR tox: KB-V1 MDR subline cytotoxicity. KB-V1 MDR cells viability, CellTiter-Glo, 72 h. Potency, µM (series often up to 46.1 µM), hits mostly cytotoxic. 3.4% of 400,000 active. AID 1347076; note: % is set by controls: 0 for no effect and ±100 for the full control effect; nearly all actives have a fitted effect of over 60% in size
#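 Drug-selected KB-V1 cells, grown in DMEM lacking phenol red with 10% FBS, receive compound titrations; after three days at 37 degrees C, surviving cell ATP is quantified by CellTiter-Glo luminescence and responses normalized and curve-fitted.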
# SW480 rerep: induces DNA re-replication in SW480 colon adenocarcinoma cells | Potency, µM (top dose mostly 46.1 µM), inactives show at the highest dose re-replication activation, hits mostly activators | SW480 DNA re-replication, Hoechst DNA content imaging, 48 h | 1.8% of 340,000 active; note: % of control where 0% means no effect; nearly all actives have a fitted effect of over 55% in size
#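 Hoechst fluorescence of nuclei (405 nm excitation, 500-530 nm emission) measured by plate-scanning imager after 48 hr compound exposure at 37 C; re-replication scored as increased number of nuclei with elevated intensity.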
# RORgamma inh: inhibitors of mouse ROR gamma transcriptional activity. P51450. Drosophila S2 Gal4-RORgamma UAS-luciferase reporter, 20 h. Potency, µM (titrated, usually from 53.6 µM), for inactives: at the highest dose activity change, negative = inhibition, most hits filed as inhibitors. 5.4% of 310,000 active; note: % is set by controls: 0 for no effect and ±100 for the full control effect; nearly all actives have a fitted effect of over 60% in size
# Target sequence (P51450 whole entry, looked up, the tested form may be a part): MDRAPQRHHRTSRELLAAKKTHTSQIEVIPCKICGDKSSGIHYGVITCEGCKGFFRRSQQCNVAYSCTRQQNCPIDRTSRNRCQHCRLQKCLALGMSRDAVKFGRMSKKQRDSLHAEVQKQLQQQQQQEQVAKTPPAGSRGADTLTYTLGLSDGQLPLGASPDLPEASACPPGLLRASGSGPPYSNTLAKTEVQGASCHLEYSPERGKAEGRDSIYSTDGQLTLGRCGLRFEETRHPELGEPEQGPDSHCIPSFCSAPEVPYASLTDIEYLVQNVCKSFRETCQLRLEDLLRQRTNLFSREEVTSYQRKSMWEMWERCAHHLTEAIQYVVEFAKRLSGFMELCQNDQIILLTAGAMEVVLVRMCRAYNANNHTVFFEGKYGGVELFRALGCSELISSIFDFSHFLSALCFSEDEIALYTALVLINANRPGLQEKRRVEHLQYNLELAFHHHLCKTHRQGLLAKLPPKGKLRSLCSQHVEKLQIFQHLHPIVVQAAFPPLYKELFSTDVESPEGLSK
#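 ROR gamma transcriptional activity was tracked as Gal4-UAS luciferase output in stably transfected Drosophila Schneider cells, with compound added 1 hr before 700 uM copper sulfate induction and a 20 hr ambient-temperature incubation.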
# KB-3-1 tox: kills parental KB-3-1 adenocarcinoma cells | 1.4% of 400,000 active | AID 1347075 | KB-3-1 viability, CellTiter-Glo ATP luminescence, 72 h | Potency, µM (top dose mostly 46.1 µM), most hits filed as cytotoxic; note: % is set by controls: 0 for no effect and ±100 for the full control effect; nearly all actives have a fitted effect of over 60% in size
#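 Viability of parental KB-3-1 cells, measured by CellTiter-Glo luminescence, followed a 72 h incubation at 37 °C with pinned compounds in phenol-red-free DMEM containing 10% FBS.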
# MCF10A rereplic: induces DNA re-replication in MCF 10a normal breast cells | MCF 10A DNA re-replication, Hoechst nuclear intensity, 48 h | Potency, µM (highest dose often 46.1 µM), inactives show at the top dose activity, positive = re-replication, hits mostly activators | 2.9% of 350,000 active | AID 624296; note: % of control where 0% means no effect; nearly all actives have a fitted effect of over 50% in size
# Active calls of the source: *; i = inactive; ? = inconclusive; . = not tested or not shown; [ ] = remark or other dose. The list is not random: actives were taken first. Their share in the collection is about 10%. Calls come from the whole dose curve; as a rule, active = well fitted curve in the direction sought with a large enough effect; inconclusive = small, poorly fitted or top-dose-only effect, or another doubt; inactive = no such curve, though single readings can be large; an effect the other way counts as inactive or inconclusive. Potency is the fitted concentration of half-maximal effect.
SMILES,VP16 counter,KB-V1 MDR tox,SW480 rerep,RORgamma inh,KB-3-1 tox,MCF10A rereplic
COC(=O)C1=CN(c2cccc(OCc3ccccc3)c2)C(N)=C(C#N)C1c1cccc(F)c1 (stereo not drawn),.,?,.,.,i,.
Cc1cc2nc(-c3ccc(SCC(=O)NC(C)C)nc3)[nH]c2cc1C,-16%,.,.,40%,.,.
CN(C(=O)CSc1nc2ccccc2n1CC(=O)N(C)C1CCCCC1)c1ccccc1,.,i,.,.,i,.
Cc1c(Cc2ccccc2)sc(NC(=O)/C=C/c2cccc3ccccc23)c1C(N)=O,-4%,?,?,8%,9.2µM*,2.3µM*
COc1ccc(CN2C(=O)CCC2(C)c2nc3ccccc3[nH]2)cc1 (stereo not drawn),.,i,.,.,i,.
Cc1cccc(Nc2nc(N)c([N+](=O)[O-])c(NCc3ccccc3)n2)c1,-7%,18µM*,?,15%,i,18µM*
CCOC(=O)[C@@H]1[C@H]2COc3ccccc3[C@@H]2N2C(=O)N(c3ccc(Br)cc3)C(=O)[C@]12C,.,i,23µM*,.,i,-7%
O=[N+]([O-])c1nccn1C1C=CC(O)C(CO)O1 (stereo not drawn),.,i,.,.,.,.
O=c1[nH]cnc2scc(-c3ccccc3)c12,6%,i,0%,28%,i,-6%
Fc1ccccc1NC(=S)NCc1ccc(Cl)cc1,?,i,6%,11µM*,i,0%
Cc1ccc(NC(=O)C(Cc2ccccc2)N2C(=O)C3C4CCC(C4)C3C2=O)cc1Cl (stereo not drawn),-11%,?,?,20%,?,?
O=C(N/N=C/c1ccc(Cl)cc1)c1n[nH]c2c1CCCC2,-19%,1.3µM*,?,-1%,4.6µM*,?
Cc1ccc(NC(=O)CS(=O)CC(=O)NC23CC4CC(CC(C4)C2)C3)cc1 (stereo not drawn),-8%,i,2%,-6%,i,9%
O=C1OCC/C1=C\c1ccccc1,2%,i,-5%,-13%,i,-32%
O=C(c1ccco1)N(Cc1cccs1)c1ccc(F)cc1,.,i,.,.,i,.
CCOc1ccccc1N1CCN(C(=O)CC(C)C)CC1,3%,23µM*,-6%,-7%,i,-1%
CCN(CC)S(=O)(=O)c1ccc2c(c1)N(CC(=O)N1CCN(c3ccc(Cl)cc3)CC1)C(=O)CO2,.,i,.,.,i,.
CN(CCCNC(=O)c1cc2c(=O)n(C)c3ccccc3c2s1)Cc1ccccc1,.,i,.,.,i,.
Cc1cccc2c1-c1sc(C(=O)N3CCCCC3)cc1CO2,?,i,?,10µM*,i,24%
Cc1ccccc1Nc1nc(NCc2ccco2)c2ccccc2n1,-3%[10 µM],12µM*,?,?,?,?
COc1cccc(N2CCN(C(=O)c3ccc(CS(=O)Cc4ccc(Cl)cc4)o3)CC2)c1 (stereo not drawn),-7%,16µM*,-2%,27%,i,7%
COc1ccc(Cc2nnc(NCCO)[nH]c2=O)cc1,2%,?,-19%,2%,i,1%
O=C(CSc1nc(Cc2ccccc2)nc2ccccc12)c1ccc2c(c1)OCCO2,?,?,4%,6.3µM*,i,?
CC1C2CC(C/C2=N/NC(=O)c2cccs2)C1(C)C (stereo not drawn),2µM*,i,-3%,?,i,23%
COc1ccc(-n2c(=O)c3c4c(sc3n(Cc3ccc(F)cc3)c2=O)CCCC4)c(OC)c1,.,i,.,.,i,.
SMILES,VP16 counter,KB-V1 MDR tox,SW480 rerep,RORgamma inh,KB-3-1 tox,MCF10A rereplic
S=C(NCc1ccccc1)NCc1ccc(Cl)cc1,?,i,2%,?,i,4%
CCc1ccc(/C=C2\SC(=S)N(CCCC(=O)NC3=NCCS3)C2=O)cc1,.,i,.,.,i,.
Cn1c(=O)oc2cc(S(=O)(=O)NC3CCCc4ccccc43)ccc21 (stereo not drawn),-15%,i,-13%,-12%,i,17%
CSc1nc(NCc2ccco2)c2ccccc2n1,1%,12µM*,-33%,26%,?,1%
S=C(NC1CCCC1)N1CCN(c2cccc(Cl)c2)CC1,-25%,i,-6%,11µM*,i,7%
COc1ccc(C)cc1NC(=O)CSc1ncc2c(n1)-c1ccc(Cl)cc1N(Cc1ccccc1)S2(=O)=O,.,i,.,.,i,.
CCOc1ccccc1N1CCN(C(=O)c2cc3ccccc3cc2OC)CC1,.,16µM*,15µM*,.,3.7µM*,2.1µM*
COc1ccc(/C=C/C(=O)c2ccc3ccccc3c2O)cc1CN1CCOCC1,-23%,i,-2%,-16%,i,2%
CC(C)Oc1ccc(CNC(=O)c2cnc3sc(N4CCCCC4)nn3c2=O)cc1,.,?,.,.,i,.
O=c1cc(CSc2nc(NCc3ccccc3)c3ccccc3n2)nc2ccc(Cl)cn12,21%,2.3µM*,-1%,4.5µM*,i,1%
c1cc2c(cc1C1=NNC(=NC3CC3)SC1)OCCO2,2.2µM*,8.2µM*,4.1µM*,2.5µM*,?,?
COCc1nnc(NC(=O)c2ccc(S(=O)(=O)N3CCOCC3)cc2)o1,20µM*,i,-1%,11µM*,i,6%
O=C(COc1ccc2c(c1)CCC2)N1CCN(c2ccccc2F)CC1,-6%,0.0037µM*,-5%,-5%[10 µM],i,-3%
CN(C)c1ccc(/C=C2/CCc3ccccc32)cc1,.,i,.,.,i,.
CC(=O)OCCCN1c2ccccc2Nc2nnc(-c3ccccc3)cc21,?,i,0%,11µM*,i,2%
CC(C)Nc1nc(Cl)nc(N(C#N)CN2C(=O)c3ccccc3C2=O)n1,1%,i,?,-31%,?,16µM*
CCCCOC(=O)c1ccc(NC(=O)CSc2nc3c(c(=O)[nH]2)CCC3)cc1,.,i,.,.,i,.
